{"source": "the supplement of paper PMC6555819", "data": [{"test_system": "VDR:RXRa (NR concentration 270 nM, RXRa partner concentration 90 nM)", "assay": "PBM binding z-score (relative to random genomic background probes); higher = stronger binding; sequences stand for … in GC…GCGATTGACAGCGTAGAATGAAGG", "experimental": "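Protein-binding microarray (Agilent 4x180K custom design, double-stranded 60-nt probes: 5' GC cap, 34-nt variable region, 24-nt constant primer region; full probe sequence given). Purified or IVT nuclear receptor:RXRα heterodimers (3:1 NR:RXRα, mostly 270:90 nM) or homodimers were incubated for 1 h in PBS with 2% milk and no ligand, then detected with Alexa488 antibodies. Fluorescence from o1-orientation probes (~5 replicates averaged) was converted to z-scores against 500 random hg19 background probes. Variable regions are seed direct-repeat (DR0–DR5) sites, all their single-nucleotide variants and half-site ablations.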", "values": [{"sequence": "AGAATGAGGTTACCAAAGAACAGGGAAACGCTTG", "PBM binding z-score": 1.17}, {"sequence": "GCGGCTAGGTCAACTGATGGTCAGCTAAAGCTCG", "PBM binding z-score": 1.28}, {"sequence": "CGCCCAAGGTCATAGGAGGTCAGTGAAGACAGAT", "PBM binding z-score": 6.21}, {"sequence": "TGTCAAAGTTCAAAGGTAACGGAAGTATCCACAC", "PBM binding z-score": 5.14}, {"sequence": "CCTACTGGGCCAAGAAAGGTCATTGATTCAGTGA", "PBM binding z-score": 3.68}, {"sequence": "CGTCAAAGTTCAAGGTAACCTAACAGAAAGCAGC", "PBM binding z-score": 3.96}, {"sequence": "ATGTGTAGGTTATCGGGTCATTCAGTTTGCGCAT", "PBM binding z-score": 5.25}, {"sequence": "CGTCCAAGGTCAAAGAGGTCAGTGAATGCCGAGT", "PBM binding z-score": 7.77}, {"sequence": "TCTCGGAGGACACGAAAGGTTAGAGCTCGACATC", "PBM binding z-score": 0.803}, {"sequence": "TAGCCGAGGTCAGATCGGGCCAGTATACGCTATA", "PBM binding z-score": 4.26}, {"sequence": "TCATATAGGGAAATGCTAGGTGAAAGTCCGATCT", "PBM binding z-score": 0.702}, {"sequence": "TCGATTAGGTTACCAATGGGGCATTCAGCTTTCT", "PBM binding z-score": 0.441}, {"sequence": "TTACCAAGGTGCGCTGAGGTCGTTGATCCAACTC", "PBM binding z-score": 4.07}, {"sequence": "AGTCAAAGTTAACTAGGTAACGTAAGATTCAGCT", "PBM binding z-score": -0.0453}, {"sequence": "CGAACTAGATCAGAACAGGACAGTGAAGGATGAT", "PBM binding z-score": -0.438}, {"sequence": "GCTTGCAGATCAAGGTTAAGAAAGACTAAGCTAA", "PBM binding z-score": -0.0251}, {"sequence": "CGTCCAAGGTCAGAGAGGTCTGTGAATGCCGAGT", "PBM binding z-score": 4.72}, {"sequence": "CCTACTGGGCCATCAAGTCATTGATATCAACGTT", "PBM binding z-score": -0.0971}, {"sequence": "CCTCGGACGACAGAAGGTCAGAGCTGTCCGCTTT", "PBM binding z-score": 0.84}, {"sequence": "GCATATAGGTAACACAAGGTGAAAGTCCGATTGT", "PBM binding z-score": 0.418}, {"sequence": "CGAACTAGGTCATTCACAGGACAGTGAATAGTAA", "PBM binding z-score": 2.53}, {"sequence": "ACTATTAGTAGAGACGAGGGCAACCGATAGGTTG", "PBM binding z-score": 0.332}, {"sequence": "AACTCTAGGTAAAGTTCAGTGAAAGATCGATAGA", "PBM binding z-score": 1.15}, {"sequence": "GCTAGTTGGTTAGTAAAAGGTCACACACCGGTCG", "PBM binding z-score": 3.93}, {"sequence": "ACTAGCAGCCCAAGGGTCACTCAAGATTAGTCCG", "PBM binding z-score": 2.6}, {"sequence": "ATACCAAGGTGATCGTGAGGTCGTCGATACTAAC", "PBM binding z-score": 2.72}, {"sequence": "CCTGACGGGTCAAGGTTATAGCACGGGTGGTACG", "PBM binding z-score": 2.74}, {"sequence": "CGAACTAGGGCATGAGTTGATAGCAAATGCCGAT", "PBM binding z-score": 0.0428}, {"sequence": "CCTACTGGGCCATCAGGACATTGATATCAACGTT", "PBM binding z-score": -0.324}, {"sequence": "TCTCGGAGGACACGAAAGGTCAGACCTCGACATC", "PBM binding z-score": 3.52}, {"sequence": "ATCCCTAGGTAAAAGTTCAGTGAATCCCGAGGAT", "PBM binding z-score": 0.958}, {"sequence": "CCTAGCAGGCCAATCTGGATCACTCAAGGCTTGA", "PBM binding z-score": -0.611}, {"sequence": "CCTCGGTGGACAGAAGGTCAGAGCTGTCCGCTTT", "PBM binding z-score": 0.609}, {"sequence": "CCTACTGGGCCATTCAGAAGTCATTGATCATATG", "PBM binding z-score": -0.356}, {"sequence": "AGAACGAGGGCAGTGAGTTGATAGCACGGGTGGC", "PBM binding z-score": 3.91}, {"sequence": "GCTAGTTGGTAAGTAAAAGGTCACACACCGGTCG", "PBM binding z-score": 3.82}, {"sequence": "CAAACTAGGTCACTGAGGTCAAAGTCCGTGCGTA", "PBM binding z-score": 7.99}, {"sequence": "CCAGACAGGTGTGAAGGTAACTCAGCCTCGATTA", "PBM binding z-score": -0.322}, {"sequence": "CCGACTGGGGCAGAAAGGTTACCATTCCATCCGG", "PBM binding z-score": 0.567}, {"sequence": "TCTTGTAGATCAATGGTTAAGAAAGCCGAAGCCT", "PBM binding z-score": 0.403}]}]}
